Laboratory results reported in PubChem BioAssay (NCATS).
Results filed as inconclusive are left out. Unmarked numbers belong to inactive results. Active and inactive are the calls of the source. Calls follow the shape of the dose curve; as a rule, active = well fitted inhibition curve with a large enough effect; inconclusive = small, poorly fitted or top-dose-only effect; inactive = no such curve, though single readings can be large or run the other way.

The compounds below were run against Cytochrome P450 3A7 (Homo sapiens) (UniProt P24462) (assay: Cytochrome P450 family 3 subfamily A member 7 (CYP3A7) small molecule antagonists: luciferase biochemical qHTS assay (AID 1963596; also: nearly all actives have a fitted effect of over 40% in size)). Conditions: P450-Glo CYP3A7 enzyme luminescence, 1 h; series mostly up to 57.4 µM; activity change, negative = inhibition: at the top concentration.
Chain of Cytochrome P450 3A7 (Homo sapiens) (P24462 whole entry, looked up): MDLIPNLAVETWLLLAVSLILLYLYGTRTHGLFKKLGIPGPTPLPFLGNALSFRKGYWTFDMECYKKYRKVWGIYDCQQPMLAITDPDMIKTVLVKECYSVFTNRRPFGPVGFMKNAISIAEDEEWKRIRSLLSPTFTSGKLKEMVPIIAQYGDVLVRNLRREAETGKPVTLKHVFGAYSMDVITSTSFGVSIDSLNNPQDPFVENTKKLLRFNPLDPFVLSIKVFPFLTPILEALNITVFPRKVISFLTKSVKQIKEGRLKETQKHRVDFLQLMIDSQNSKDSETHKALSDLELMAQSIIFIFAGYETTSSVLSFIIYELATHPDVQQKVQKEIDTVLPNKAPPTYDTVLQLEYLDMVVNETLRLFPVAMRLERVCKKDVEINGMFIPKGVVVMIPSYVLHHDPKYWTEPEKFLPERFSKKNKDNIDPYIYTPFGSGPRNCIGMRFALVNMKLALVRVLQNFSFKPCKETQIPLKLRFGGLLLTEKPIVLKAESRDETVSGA
Outline: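 In this luminescent screen, enzyme and proluciferin substrate meet test compound for 10 min before NADPH regeneration solution drives a 1 h room-temperature reaction; detection reagent halts turnover and luminescence is read 20 min later.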
% is scaled to controls: 0 for no effect and ±100 for the full control effect; potency is read from the fitted curve at half-maximal effect.

Row | SMILES | Potency | activity change, negative = inhibition
1 | CC1(C#N)CCN(c2c(C(=O)N3CCN(S(C)(=O)=O)CC3)cnc3cc(F)c(F)cc23)CC1 | 14.1 µM (active) | –
2 | Cc1cccc(NC(=O)Cn2c(=O)n(Cc3ccc(C(=O)NCc4ccc5c(c4)OCO5)cc3)c(=O)c3ccccc32)c1 | – | 0.364%
3 | CCCCS(=O)(=O)NC(Cc1ccc(OCCCCC2CCNCC2)cc1)C(=O)O (centres undefined) | – | -3.86%
4 | CCOC(=O)c1csc(-n2nc(-c3ccc(F)c(F)c3)c(Cc3ccc(S(N)(=O)=O)cc3)c2N)n1 | – | 1.34%
5 | COc1cc2ncnc(Nc3cccc(I)c3)c2cc1OC | – | -4.26%
6 | COc1ccc([C@@H]2N[C@H](C(=O)O)Cc3c2[nH]c2ccccc32)cc1CN1CCN(c2ccccc2F)CC1 | – | -22.8%
7 | Cc1ccc(S(=O)(=O)N2CCc3cc(C(=O)Nc4ccc(C(F)(F)F)cc4)ccc32)cc1 | – | -19.4%
8 | CC1(C)Oc2ncnc(N)c2N=C1c1ccc(C23CCC(CC(=O)O)(CC2)CC3)cc1 | – | -28.1%
9 | CNC1CCN(C(Cc2cccc(-c3ccncc3)c2)C(=O)c2sc3c(F)ccc(F)c3c2Cl)CC1 (centres undefined) | 2.39 µM (active) | –
10 | CC(NC(=O)CCc1nc2ccccc2c(=O)[nH]1)c1ccccc1 (centres undefined) | – | 0%
11 | COc1ccc(OC)c(-c2ccc(NC(=O)c3ccncc3F)cc2)c1 | – | -23.3%
12 | O=C(O)CN(CC(=O)O)Cc1cc2c(-c3ccccc3C(=O)O)c3cc(CN(CC(=O)O)CC(=O)O)c(=O)cc-3oc2cc1O | – | 0.913%
13 | Nc1ccn(C2O[C@H](CO)[C@@H](O)[C@@H]2O)c(=O)n1 (some centres undefined) | – | -0.935%
14 | O=C(O)c1ccc(Cc2c(-c3cccc(-c4ccccc4)c3)[nH]n(-c3nc(C(=O)O)cs3)c2=O)cc1 | – | 0%
15 | O=C(OC(C(F)(F)F)C(F)(F)F)N1CCN(Cc2cccc(Oc3ccccc3)c2)CC1 | – | -14.5%
16 | O=C(O)CCC(=O)C(=O)O | – | -1.01%
17 | CN1c2c(nc(N)[nH]c2=O)NCC1CNc1ccc(C(=O)NC(CCC(=O)O)C(=O)O)cc1 (centres undefined) | – | 1.07%
18 | CCCCC(CC)COC(=O)CC(C(=O)OCC(CC)CCCC)S(=O)(=O)O (centres undefined) | – | 0%
19 | N[C@@H]1CCCCN(c2c(F)cc3c(=O)c(C(=O)O)cn(C4CC4)c3c2Cl)C1 | – | 0.739%
20 | CC(C)=CCC/C(C)=C/CC/C(C)=C/CC/C=C(\C)CC/C=C(\C)CCC=C(C)C | – | -14.6%

Row | SMILES | Potency | activity change, negative = inhibition
21 | COc1ccc(C(=O)Nc2ccc3oc(-c4ccc(OC)cc4)nc3c2)cc1 | – | 0.861%
22 | COc1cc(C(=O)NC(c2ccccc2Cl)c2cc(Cl)c3cccnc3c2O)cc(OC)c1OC (centres undefined) | – | -11.8%
23 | O=C1CC[C@H](C(=O)O)N1 | – | -1.48%
24 | CCCCCC/C=C\CCCCCCCc1cccc(O)c1C(=O)O | – | -3.32%
25 | Nc1ncnc2c1ncn2[C@H]1O[C@@H](C(=O)N2CCN(CC(=O)Nc3cccc4c3CNC4=O)CC2)[C@H](O)[C@@H]1O | – | -20.3%
26 | CN1C(=O)OC(C)(C)C1=O | – | -5.08%
27 | CC1CCCCC1N(Cc1ccccc1)[S+](=O)([O-])c1ccc([S+](=O)([O-])N(C)C)cc1 (centres undefined) | – | 0.838%
28 | COC(=O)c1cc(S(C)(=O)=O)ccc1OC | – | 0.67%
29 | O=C(O)Cc1cn(-c2ccccc2)nc1-c1ccc(Cl)cc1 | – | -3.33%
30 | CCCCC(=O)O | – | 0%
31 | Cn1c(=O)c2c(nc(CN3CCN(C(=O)C4CC4)CC3)n2Cc2cccc(F)c2)n(C)c1=O | – | -21.1%
32 | Cc1ccc(-c2nnc(Nc3ccc(Br)cc3)c3ccccc23)cc1S(=O)(=O)NCc1nc2ccccc2[nH]1 | – | 0%
33 | Cc1cc(Nc2ccc(NC(=O)c3ccc(Nc4ccnc5ccccc45)cc3)cc2)nc(N)n1 | – | 10.5%
34 | CCn1nnnc1NCc1ccc(C(C)C)cc1 | – | 0%
35 | C=C(C)Cn1c(SCC(=O)c2cccs2)nc2sc3c(c2c1=O)CCCC3 | – | 0%
36 | C[C@@H]1CN(Cc2ccccc2)C[C@H]1c1nc2c(cnn2C2CCOCC2)c(=O)[nH]1 | – | 1.87%
37 | Cc1ncc(C[n+]2csc(CCO)c2C)c(N)n1 | – | -4.34%
38 | CCOc1ccc(NC(=S)N2CCC(C(O)(c3ccccc3)c3ccccc3)CC2)cc1 | – | -17.4%
39 | C=CC1=C(C(=O)O)N2C(=O)[C@@H](NC(=O)/C(=N\OCC(=O)O)c3csc(N)n3)[C@H]2SC1 | – | -25.7%
